For ten sequences, binding signal results are on record in PMC7862700, “An all-to-all approach to the identification of sequence-specific readers for epigenetic DNA modifications on cytosine”.

Holding throughout (test): DAPPL (digital affinity profiling via proximity ligation, sequencing); 10 mM Tris-HCl pH 7.5, 50 mM NaCl, 1 mM DTT, 4% glycerol, room temperature, 30 min; GST-TFs on glutathione beads, 16-mer random dsDNA library, 0.1% formaldehyde crosslink after washing; high values mean tight binding
What all share (details): protein: recombinant; tags: N-terminal GST; dsDNA, one strand shown

Assay [1] concerns the target T1, ERG (Homo sapiens, UniProt P11308 1-479).
T1 sequence: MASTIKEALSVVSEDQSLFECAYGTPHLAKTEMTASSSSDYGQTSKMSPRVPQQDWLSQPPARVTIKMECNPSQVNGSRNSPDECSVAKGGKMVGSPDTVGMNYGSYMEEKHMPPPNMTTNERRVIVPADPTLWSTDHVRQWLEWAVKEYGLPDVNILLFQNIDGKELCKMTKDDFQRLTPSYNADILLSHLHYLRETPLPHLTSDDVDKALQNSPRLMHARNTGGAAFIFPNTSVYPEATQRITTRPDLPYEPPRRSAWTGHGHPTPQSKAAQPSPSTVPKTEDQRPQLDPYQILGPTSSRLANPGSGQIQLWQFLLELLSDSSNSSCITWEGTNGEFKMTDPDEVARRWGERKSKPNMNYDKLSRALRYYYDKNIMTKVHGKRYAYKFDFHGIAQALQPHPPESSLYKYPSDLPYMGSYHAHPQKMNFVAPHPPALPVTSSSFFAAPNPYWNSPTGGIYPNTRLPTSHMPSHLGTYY
The method in brief: (§1)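 Yeast served to express human transcription factors as GST fusions, which were then captured on glutathione beads and labelled with DNA barcodes. Pooled with a tag-only sample, they were incubated with 200 nmole of a 16-mer random double-stranded DNA library for 30 min at room temperature in Tris/NaCl/DTT/glycerol buffer, washed, crosslinked with 0.1% formaldehyde, ligated by proximity, amplified by PCR and sequenced. Dividing each hexamer's read frequency for a factor by its frequency for the tag-only sample gives the binding signal.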

In assay [2] the target is SPIB (Homo sapiens, UniProt Q01892 1-262). The method in brief: as §1
The target of assay [3] is T2, ELK3 (Homo sapiens, UniProt P41970 1-407).
T2 sequence: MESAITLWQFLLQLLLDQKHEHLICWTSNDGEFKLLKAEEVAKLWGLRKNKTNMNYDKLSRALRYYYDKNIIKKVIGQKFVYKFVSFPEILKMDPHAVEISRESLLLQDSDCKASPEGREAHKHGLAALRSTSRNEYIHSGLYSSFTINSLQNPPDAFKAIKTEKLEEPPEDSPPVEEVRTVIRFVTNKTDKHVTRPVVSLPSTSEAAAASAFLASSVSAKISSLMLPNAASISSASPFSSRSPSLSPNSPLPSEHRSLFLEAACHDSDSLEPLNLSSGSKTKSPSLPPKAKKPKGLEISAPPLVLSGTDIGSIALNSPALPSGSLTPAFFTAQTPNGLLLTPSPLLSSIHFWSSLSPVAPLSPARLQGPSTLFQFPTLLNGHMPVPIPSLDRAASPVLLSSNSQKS
The method in brief: as §1

In assay [4] the target is T3, ERF (Homo sapiens, UniProt P50548 1-548).
T3 sequence: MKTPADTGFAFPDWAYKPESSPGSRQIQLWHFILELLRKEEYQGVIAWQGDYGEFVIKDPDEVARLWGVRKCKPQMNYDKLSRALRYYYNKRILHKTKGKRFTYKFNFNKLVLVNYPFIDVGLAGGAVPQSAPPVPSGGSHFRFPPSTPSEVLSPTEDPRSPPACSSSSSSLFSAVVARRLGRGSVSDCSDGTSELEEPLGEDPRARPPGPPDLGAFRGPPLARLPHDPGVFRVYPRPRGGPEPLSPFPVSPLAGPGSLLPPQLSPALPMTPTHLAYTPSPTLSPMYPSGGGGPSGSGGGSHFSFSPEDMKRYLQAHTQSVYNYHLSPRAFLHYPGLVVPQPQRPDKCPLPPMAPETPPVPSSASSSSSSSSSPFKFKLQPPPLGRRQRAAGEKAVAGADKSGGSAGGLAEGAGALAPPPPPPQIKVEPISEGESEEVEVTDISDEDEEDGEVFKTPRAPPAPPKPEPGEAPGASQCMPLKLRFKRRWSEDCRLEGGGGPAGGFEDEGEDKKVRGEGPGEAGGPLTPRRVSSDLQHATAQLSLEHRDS
The method in brief:
as §1

In assay [5] the target is T4, ETV3L (Homo sapiens, UniProt Q6ZN32 1-361).
T4 sequence: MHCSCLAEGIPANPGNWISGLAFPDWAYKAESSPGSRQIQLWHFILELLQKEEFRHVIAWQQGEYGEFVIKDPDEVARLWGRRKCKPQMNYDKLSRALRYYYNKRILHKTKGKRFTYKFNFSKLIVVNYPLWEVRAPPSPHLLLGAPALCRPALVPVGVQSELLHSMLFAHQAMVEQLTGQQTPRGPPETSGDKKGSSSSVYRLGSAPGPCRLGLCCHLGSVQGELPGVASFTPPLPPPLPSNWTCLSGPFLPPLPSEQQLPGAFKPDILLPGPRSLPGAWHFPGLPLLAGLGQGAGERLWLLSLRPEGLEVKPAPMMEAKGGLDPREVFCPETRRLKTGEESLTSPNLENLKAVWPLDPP
The method in brief: as §1

In assay [6] the target is T5, ETS2 (Homo sapiens, UniProt P15036 1-469).
T5 sequence: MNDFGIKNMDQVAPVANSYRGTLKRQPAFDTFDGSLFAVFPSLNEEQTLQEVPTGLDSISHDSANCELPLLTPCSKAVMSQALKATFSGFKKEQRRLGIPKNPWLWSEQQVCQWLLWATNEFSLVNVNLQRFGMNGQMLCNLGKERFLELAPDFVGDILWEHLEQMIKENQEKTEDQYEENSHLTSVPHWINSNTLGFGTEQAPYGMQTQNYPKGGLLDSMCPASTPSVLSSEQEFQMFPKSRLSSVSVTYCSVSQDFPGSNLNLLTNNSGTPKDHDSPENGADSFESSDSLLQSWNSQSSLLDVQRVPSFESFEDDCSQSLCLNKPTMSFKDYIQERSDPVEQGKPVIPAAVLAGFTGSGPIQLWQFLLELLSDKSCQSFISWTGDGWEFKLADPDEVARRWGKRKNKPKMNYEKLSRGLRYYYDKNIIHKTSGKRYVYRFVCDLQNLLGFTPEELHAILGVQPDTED
An outline of the steps:
as §1

The target of assay [7] is T6, ETV7 (Homo sapiens, UniProt Q9Y603 1-341).
T6 sequence: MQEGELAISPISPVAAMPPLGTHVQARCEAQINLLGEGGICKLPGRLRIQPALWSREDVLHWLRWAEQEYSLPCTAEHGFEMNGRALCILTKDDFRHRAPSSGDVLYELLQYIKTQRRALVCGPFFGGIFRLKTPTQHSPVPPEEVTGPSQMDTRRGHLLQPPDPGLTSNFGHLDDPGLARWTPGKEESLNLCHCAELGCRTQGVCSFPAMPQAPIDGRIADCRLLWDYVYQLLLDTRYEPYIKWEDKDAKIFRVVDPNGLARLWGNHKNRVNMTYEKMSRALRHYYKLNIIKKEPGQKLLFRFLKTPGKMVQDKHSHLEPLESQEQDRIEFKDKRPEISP
An outline of the steps:
as §1

The target in assay [8] is T7, SPDEF (Homo sapiens, UniProt O95238 1-335).
T7 sequence: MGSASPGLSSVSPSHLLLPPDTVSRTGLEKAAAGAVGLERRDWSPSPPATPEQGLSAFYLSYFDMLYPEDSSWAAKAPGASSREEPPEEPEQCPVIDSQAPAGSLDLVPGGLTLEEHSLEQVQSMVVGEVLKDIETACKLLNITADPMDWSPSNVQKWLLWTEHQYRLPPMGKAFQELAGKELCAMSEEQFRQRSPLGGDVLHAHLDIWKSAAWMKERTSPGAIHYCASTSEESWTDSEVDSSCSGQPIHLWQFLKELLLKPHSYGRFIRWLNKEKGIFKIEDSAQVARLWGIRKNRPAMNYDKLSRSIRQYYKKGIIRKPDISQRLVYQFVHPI
The method in brief:
as §1

Assay [9] addresses ETV6 (Homo sapiens, UniProt P41212 1-452). The method in brief: as §1
In assay [10] the target is ETV1 (Homo sapiens, UniProt P50549 1-477). The method in brief: as §1
ETV1, sequence (P50549 whole entry): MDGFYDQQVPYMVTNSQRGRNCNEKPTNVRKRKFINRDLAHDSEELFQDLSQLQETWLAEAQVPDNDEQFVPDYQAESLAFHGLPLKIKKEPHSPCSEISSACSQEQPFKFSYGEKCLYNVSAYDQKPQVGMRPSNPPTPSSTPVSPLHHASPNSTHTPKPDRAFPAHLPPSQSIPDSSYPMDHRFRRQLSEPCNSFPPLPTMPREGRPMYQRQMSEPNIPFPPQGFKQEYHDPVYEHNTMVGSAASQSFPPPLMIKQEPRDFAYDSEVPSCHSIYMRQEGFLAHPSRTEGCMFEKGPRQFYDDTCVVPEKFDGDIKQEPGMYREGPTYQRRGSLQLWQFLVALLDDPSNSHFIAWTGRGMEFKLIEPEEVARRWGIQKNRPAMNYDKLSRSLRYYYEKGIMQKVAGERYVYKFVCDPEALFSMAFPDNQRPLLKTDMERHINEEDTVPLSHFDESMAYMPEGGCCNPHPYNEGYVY

SPIB, sequence (Q01892 whole entry): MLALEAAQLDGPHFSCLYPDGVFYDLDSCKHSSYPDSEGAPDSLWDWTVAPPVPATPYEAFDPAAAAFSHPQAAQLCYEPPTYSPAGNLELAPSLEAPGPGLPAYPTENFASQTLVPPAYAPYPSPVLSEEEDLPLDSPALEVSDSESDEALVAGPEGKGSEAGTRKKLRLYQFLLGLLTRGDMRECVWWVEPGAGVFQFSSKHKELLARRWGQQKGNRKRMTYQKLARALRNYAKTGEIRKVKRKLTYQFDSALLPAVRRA
ETV6, sequence (P41212 whole entry): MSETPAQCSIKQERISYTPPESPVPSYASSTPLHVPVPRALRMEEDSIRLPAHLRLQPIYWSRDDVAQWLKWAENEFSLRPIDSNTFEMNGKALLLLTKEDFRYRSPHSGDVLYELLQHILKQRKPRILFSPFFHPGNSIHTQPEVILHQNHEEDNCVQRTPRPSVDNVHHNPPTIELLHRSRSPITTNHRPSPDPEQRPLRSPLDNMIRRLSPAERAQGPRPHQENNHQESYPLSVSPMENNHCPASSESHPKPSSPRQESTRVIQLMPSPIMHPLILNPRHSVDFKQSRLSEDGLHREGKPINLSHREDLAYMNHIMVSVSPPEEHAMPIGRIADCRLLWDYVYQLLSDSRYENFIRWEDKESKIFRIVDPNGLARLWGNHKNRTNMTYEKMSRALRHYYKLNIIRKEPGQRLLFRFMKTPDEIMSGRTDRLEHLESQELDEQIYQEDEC

Regarding AAGACA, the binding signal in assay [1] is 1 fold enrichment (6-mer frequency, TF over GST control); in [2], 1.02 fold enrichment (6-mer frequency, TF over GST control); in assay [3] it was 1.01 fold enrichment (6-mer frequency, TF over GST control); in [4], 1.07 fold enrichment (6-mer frequency, TF over GST control); in assay [5], 1.01 fold enrichment (6-mer frequency, TF over GST control); in assay [6], 1.01 fold enrichment (6-mer frequency, TF over GST control). Also, the binding signal in [7] is 1.04 fold enrichment (6-mer frequency, TF over GST control).

For GGGTCT, the binding signal in assay [8] is 1.01 fold enrichment (6-mer frequency, TF over GST control).

Turning to GTGGAC, in [4], the binding signal is 1.03 fold enrichment (6-mer frequency, TF over GST control).

On to GCGCTA, for which the binding signal was 1.13 fold enrichment (6-mer frequency, TF over GST control) in [3]; 1.05 fold enrichment (6-mer frequency, TF over GST control) in [4]; 1 fold enrichment (6-mer frequency, TF over GST control) in [9].

In the case of GACCCT, the binding signal in assay [4] is 1.05 fold enrichment (6-mer frequency, TF over GST control).

Take CAGTTT: the binding signal was 1.03 fold enrichment (6-mer frequency, TF over GST control) in [2]; 1.04 fold enrichment (6-mer frequency, TF over GST control) in assay [3]; 1.01 fold enrichment (6-mer frequency, TF over GST control) in assay [4].

In the case of GGTGCT, in assay [10], the binding signal is 1.08 fold enrichment (6-mer frequency, TF over GST control).

Take GACAAA: the binding signal is 1.06 fold enrichment (6-mer frequency, TF over GST control) in assay [4] and 1.1 fold enrichment (6-mer frequency, TF over GST control) in [7].

As for TGTAGT, the binding signal in [8] was 1.03 fold enrichment (6-mer frequency, TF over GST control).

Consider GGGTCC, for which the binding signal in [8] is 1 fold enrichment (6-mer frequency, TF over GST control).
